Results filed as inconclusive are left out. Activity calls are given as the source filed them. Unless noted, calls come from the whole dose curve; as a rule, active = well fitted curve in either direction with a large enough effect (not every such curve was filed as active); inconclusive = small, poorly fitted or top-dose-only effect, or another doubt; inactive = flat fitted curve, though single readings scatter.
Columns and labels:
[1] = biological target: Lysosomal acid glucosylceramidase (Homo sapiens) (UniProt P04062); assay: Glucocerebrosidase-p2 (AID 348; in the data active = potency below about 10 µM; note: potency is the fitted concentration of half-maximal effect); details: purified GBA, blue fluorogenic substrate, 40 min
Lysosomal acid glucosylceramidase (Homo sapiens), sequence (P04062 whole entry, looked up): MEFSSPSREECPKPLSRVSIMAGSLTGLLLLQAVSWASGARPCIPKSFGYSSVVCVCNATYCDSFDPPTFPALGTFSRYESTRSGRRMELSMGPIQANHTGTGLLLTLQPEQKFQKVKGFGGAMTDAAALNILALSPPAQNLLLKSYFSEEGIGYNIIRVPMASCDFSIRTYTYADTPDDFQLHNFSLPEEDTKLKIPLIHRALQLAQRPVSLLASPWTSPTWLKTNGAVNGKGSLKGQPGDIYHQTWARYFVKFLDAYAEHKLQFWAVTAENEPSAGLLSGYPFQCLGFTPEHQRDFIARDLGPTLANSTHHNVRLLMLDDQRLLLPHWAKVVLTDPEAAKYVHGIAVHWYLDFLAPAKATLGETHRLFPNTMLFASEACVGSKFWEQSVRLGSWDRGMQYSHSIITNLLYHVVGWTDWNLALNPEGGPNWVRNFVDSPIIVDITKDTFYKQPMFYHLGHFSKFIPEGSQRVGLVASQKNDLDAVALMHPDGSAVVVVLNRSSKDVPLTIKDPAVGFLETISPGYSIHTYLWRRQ
How it was run: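 Normal human glucocerebrosidase (0.2 nM) with blue fluorogenic substrate (80 uM final) in citrate/phosphate pH 5.9 with 10mM sodium taurocholate, 0.01% tween-20; 40 min RT, NaOH/glycine stop; fluorescence Ex 365/Em 440; AC50 from a titration from 0.6 nM upwards.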

[2] = AP1 Signaling Pathway (AID 357); details: ME-180 AP-1-bla reporter, EGF-induced, beta-lactamase ratio, 5 h; at 7.69 µM (top of the series) unless noted;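 note: ME-180 reporter cells stimulated with EGF at its EC50 level; % is set by controls: 0 for no effect and ±100 for the full control effect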
How it was run: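 AP-1-bla ME-180 cells, Opti-MEM + 0.5% dialyzed FBS, plated overnight 37 °C. Cpd titration + EC50 EGF, 5 h 37 °C. CCF4 2.5 h RT; ex 405, em 460/530 ratio → %activity, AC50.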

[3] = biological target: Cytochrome P450 1A2 (Homo sapiens) (UniProt P05177); assay: p450-cyp1a2 (AID 410; calls by dose curve; note: potency is the fitted concentration of half-maximal effect;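 for activity change, negative = inhibition: -100% = full effect of reference inhibitor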); details: recombinant CYP1A2, luciferin-ME demethylation, luminescence; series mostly up to 57 µM
Cytochrome P450 1A2 (Homo sapiens), sequence (P05177 whole entry, looked up): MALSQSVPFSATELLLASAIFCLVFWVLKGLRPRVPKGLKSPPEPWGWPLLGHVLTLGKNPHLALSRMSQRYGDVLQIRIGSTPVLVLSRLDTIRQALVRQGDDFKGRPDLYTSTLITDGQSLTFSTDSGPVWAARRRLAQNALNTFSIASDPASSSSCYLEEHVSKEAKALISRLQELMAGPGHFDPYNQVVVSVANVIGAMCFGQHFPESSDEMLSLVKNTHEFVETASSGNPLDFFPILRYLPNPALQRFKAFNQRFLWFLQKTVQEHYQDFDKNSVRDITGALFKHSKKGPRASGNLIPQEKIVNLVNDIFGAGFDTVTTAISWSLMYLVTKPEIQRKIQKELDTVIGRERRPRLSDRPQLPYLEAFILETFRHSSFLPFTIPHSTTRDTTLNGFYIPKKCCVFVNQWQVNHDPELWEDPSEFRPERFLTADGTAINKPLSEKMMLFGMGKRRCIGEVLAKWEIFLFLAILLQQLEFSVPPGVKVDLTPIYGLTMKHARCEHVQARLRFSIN
How it was run: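 Read-out is luminescence from luciferin produced by CYP1A2 demethylation of Luciferin-ME (100uM, at Km). Detection reagent stopped the 60 min NADPH-dependent reaction; signals were normalized to 57 uM furafylline.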

[4] = NFAT Signaling Pathway (AID 444); details: Jurkat NFAT-bla M1, carbachol, beta-lactamase ratio, 5 h; at 7.69 µM (top of the series) unless noted;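 note: carbachol stimulus at about its EC50 of 1 µM final; % is set by controls: 0 for no effect and ±100 for the full control effect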
How it was run: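 Read-out: CCF4 FRET ratio (460 nm/530 nm) after 1 h RT dye loading, used for %activity and AC50 from titration series. Cells: Jurkat NFAT-β-lactamase/M1 line, treated with compound plus 1 uM carbachol for 5 h, 37 °C.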

[5] = Stat Signaling Pathway (AID 446); details: ME-180 SIE beta-lactamase reporter, IL-6 stimulated, 5 h; at 7.69 µM (top of the series) unless noted;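 note: ME-180 cervical cancer cells given 40 pM IL-6 alongside compound; SIE-controlled beta-lactamase reporter measured as 460/530 nm FRET emission ratio; % is set by controls: 0 for no effect and ±100 for the full control effect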
How it was run: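 Emission at 460 and 530 nm (excitation 405 nm) reports SIE-controlled beta-lactamase in ME-180 cells. Cells received compound with 40 pM IL-6 for 5 hrs at 37 C; data scaled between 300 pM IL-6 and 125 nM JAK-inhibitor controls.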

[6] = biological target: Glucocorticoid receptor (Homo sapiens) (UniProt P04150); assay: GR-EFC Redistribution (AID 451; calls by dose curve; note: potency is the fitted concentration of half-maximal effect); details: CHO-K1 GR-EFC translocation, beta-gal luminescence, 2 h
Glucocorticoid receptor (Homo sapiens), sequence (P04150 whole entry, looked up, the tested form may be a part): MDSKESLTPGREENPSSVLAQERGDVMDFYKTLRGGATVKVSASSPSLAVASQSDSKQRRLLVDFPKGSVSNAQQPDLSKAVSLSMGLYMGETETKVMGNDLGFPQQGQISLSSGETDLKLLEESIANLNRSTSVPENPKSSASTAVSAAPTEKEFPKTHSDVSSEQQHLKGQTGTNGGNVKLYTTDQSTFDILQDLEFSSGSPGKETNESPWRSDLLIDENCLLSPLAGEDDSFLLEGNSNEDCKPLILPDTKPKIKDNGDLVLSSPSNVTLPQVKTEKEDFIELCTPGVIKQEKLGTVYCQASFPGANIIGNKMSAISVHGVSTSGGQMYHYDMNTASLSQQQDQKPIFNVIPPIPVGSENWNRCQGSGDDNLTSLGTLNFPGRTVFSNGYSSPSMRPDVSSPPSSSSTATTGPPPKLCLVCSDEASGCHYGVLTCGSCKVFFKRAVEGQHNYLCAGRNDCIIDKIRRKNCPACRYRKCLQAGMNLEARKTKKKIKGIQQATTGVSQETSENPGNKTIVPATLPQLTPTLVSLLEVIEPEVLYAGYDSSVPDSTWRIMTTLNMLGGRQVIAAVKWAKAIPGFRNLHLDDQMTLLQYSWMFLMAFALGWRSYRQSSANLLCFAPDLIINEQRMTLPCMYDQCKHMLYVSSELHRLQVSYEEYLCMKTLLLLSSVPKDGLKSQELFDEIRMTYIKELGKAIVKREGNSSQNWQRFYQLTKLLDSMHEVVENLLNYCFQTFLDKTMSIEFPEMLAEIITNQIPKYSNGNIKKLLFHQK
How it was run: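 Translocation of GR-ED fusion to nuclear EA restores b-gal, read by luminescence after 1 h room-temperature detection. Engineered CHO-K1 biosensor cells, 1,000/well, exposed 2 h at 37 C to titrations up to 46 uM final.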

[7] = biological target: 3',5'-cyclic-AMP phosphodiesterase 4B (Homo sapiens) (UniProt Q07343); assay: qHTS Assay for Inhibitors of PDE-IV (AID 607; active = well fitted activation curve with a large enough effect in the main read-out, with a control signal flat, not every such curve was filed as active; note: % of control where 0% means no effect); details: HEK293 ACTOne CNG channel cells, membrane potential fluorescence; series mostly up to 22.9 µM
3',5'-cyclic-AMP phosphodiesterase 4B (Homo sapiens), sequence (Q07343 whole entry, looked up): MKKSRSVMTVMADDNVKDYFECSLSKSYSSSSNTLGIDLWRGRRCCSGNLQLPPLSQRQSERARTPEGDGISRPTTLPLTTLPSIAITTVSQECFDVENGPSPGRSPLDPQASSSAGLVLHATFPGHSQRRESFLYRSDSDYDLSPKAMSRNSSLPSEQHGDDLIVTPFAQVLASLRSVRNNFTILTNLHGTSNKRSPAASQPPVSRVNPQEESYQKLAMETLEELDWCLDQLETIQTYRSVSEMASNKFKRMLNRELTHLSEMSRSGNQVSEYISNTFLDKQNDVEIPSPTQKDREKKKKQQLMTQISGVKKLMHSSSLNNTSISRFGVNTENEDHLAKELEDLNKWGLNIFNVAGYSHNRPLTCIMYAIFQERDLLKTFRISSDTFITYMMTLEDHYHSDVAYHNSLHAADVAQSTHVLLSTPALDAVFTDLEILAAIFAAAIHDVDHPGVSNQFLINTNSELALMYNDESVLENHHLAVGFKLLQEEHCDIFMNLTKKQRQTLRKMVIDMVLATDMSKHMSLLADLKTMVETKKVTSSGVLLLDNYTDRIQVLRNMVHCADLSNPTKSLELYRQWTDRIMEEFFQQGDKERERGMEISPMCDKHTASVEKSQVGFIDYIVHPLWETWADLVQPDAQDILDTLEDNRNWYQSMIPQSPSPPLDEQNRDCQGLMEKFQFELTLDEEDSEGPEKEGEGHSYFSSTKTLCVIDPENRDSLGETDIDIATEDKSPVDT
How it was run: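 The readout is membrane depolarisation from a cAMP-sensing CNG channel, detected with a potential dye at ex 535/em 590. Cells were HEK293-derived (endogenous PDE-IV) at 1000 cells/well, titrated up to 22.9 uM final.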

[8] = biological target: Cytochrome P450 2C9 (Homo sapiens) (UniProt P11712); assay: qHTS Assay for Inhibitors and Substrates of Cytochrome P450 2C9 (AID 883; active = well fitted curve in the direction sought with a large enough effect; an effect the other way counts as inactive or inconclusive; note: % is set by controls: 0 for no effect and ±100 for the full control effect; nearly all actives have a fitted effect of over 60% in size); details: recombinant CYP2C9, luciferin-H luminescence, 60 min; series mostly up to 57.1 µM
Cytochrome P450 2C9 (Homo sapiens), sequence (P11712 whole entry, looked up): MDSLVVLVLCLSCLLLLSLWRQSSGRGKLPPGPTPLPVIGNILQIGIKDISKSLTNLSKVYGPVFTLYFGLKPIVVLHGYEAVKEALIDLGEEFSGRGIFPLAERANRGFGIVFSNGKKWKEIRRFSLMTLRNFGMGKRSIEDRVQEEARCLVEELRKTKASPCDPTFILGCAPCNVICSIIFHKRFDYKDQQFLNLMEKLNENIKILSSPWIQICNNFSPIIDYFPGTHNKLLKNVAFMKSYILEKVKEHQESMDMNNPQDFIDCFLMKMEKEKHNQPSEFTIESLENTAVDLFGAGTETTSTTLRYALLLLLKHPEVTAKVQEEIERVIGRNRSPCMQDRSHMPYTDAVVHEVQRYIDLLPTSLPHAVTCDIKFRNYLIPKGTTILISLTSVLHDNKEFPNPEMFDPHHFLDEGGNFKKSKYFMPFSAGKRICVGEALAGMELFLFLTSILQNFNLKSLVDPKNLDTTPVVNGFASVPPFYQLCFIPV
How it was run: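 Luminescent read-out of deoxyluciferin hydroxylation, normalized to 57uM sulphaphenazole (AC100). Reaction: 10nM enzyme, 100uM Luciferin-H (equal to KM), 25mM KPO4, 10 min compound preincubation, then 60 min with NADPH regeneration, both at 37C.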

[9] = qHTS Assay for Lipid Storage Modulators (AID 1519; calls by dose curve); details: Drosophila S3 cells, BODIPY lipid droplet/cell ratio, laser cytometry, cells loaded with oleic acid; for activity change, negative = inhibition: at 57.5 µM (top of the series)
How it was run: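 Cells seeded at 5,000 per well were treated with compounds over a concentration series and loaded with oleic acid (400 uM, as added). Lipid droplet fluorescence (488 nm excitation, 500-530 nm channel) was read by laser-scanning cytometry and normalized to 20 uM Triacsin C.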

[10] = Primary qHTS for small molecule stabilizers of the endoplasmic reticulum resident proteome: Secreted ER Calcium Modulated Protein (SERCaMP) assay (AID 1508630; active = well fitted curve in the direction sought with a large enough effect; an effect the other way counts as inactive or inconclusive; note: % is set by controls: 0 for no effect and ±100 for the full control effect); details: SH-SY5Y GLuc-SERCaMP (Gaussia luciferase released on ER calcium loss) secretion, thapsigargin, luminescence; series mostly up to 38.4 µM
How it was run: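 The SH-SY5Y reporter protocol was run at 3 concentrations up to 38.3 uM (primary) or 11 concentrations (follow-up): 16 h compound, 100 nM thapsigargin for 4 h, then extracellular luciferase luminescence.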

[11] = biological target: Mitogen-activated protein kinase 10 (Mus musculus) (UniProt Q61831); assay: JNK3 AlphaScreen Assay (AID 530); details: JNK3 lysate, c-Jun phosphorylation; series mostly up to 57.1 µM
How it was run: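 Kinase buffer: 20 mM Tris-HCl pH 7.6, 10 mM MgCl2, 1 mM DTT, 0.1 mM Na3VO4, 0.01% Tween-20; ATP 10 uM. Substrate biotin-GST-cJun(1-79), enzyme from activated HepG2 lysates. Detection by Ser73 phospho-antibody AlphaScreen.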

[12] = qHTS Assay for Identification of Small Molecule Agonists for Hypoxia Response Element Signaling Pathway (AID 914; active = well fitted activation curve with a large enough effect in the signal ratio, with a control signal flat, not every such curve was filed as active; the % refers to the signal ratio; note: % of control where 0% means no effect); details: ME-180 (cervical carcinoma) HRE-bla reporter, beta-lactamase ratio, CoCl2, 17 h; activation: stronger effect = higher value
How it was run: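 Cells were plated overnight, pin-dosed with compound in a titration series, co-stimulated with EC50 CoCl2 and incubated 17 hours at 37 degrees Celsius. CCF4 substrate was then loaded, and AC50 values came from the 460nm/530nm ratio.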

[13] = biological target: Cytochrome P450 2D6 (Homo sapiens) (UniProt P10635); assay: qHTS Assay for Inhibitors and Substrates of Cytochrome P450 2D6 (AID 891; active = well fitted curve in the direction sought with a large enough effect; an effect the other way counts as inactive or inconclusive; note: potency is the fitted concentration of half-maximal effect; nearly all actives have a fitted effect of over 60% in size); details: recombinant CYP2D6, luciferin-ME EGE luminescence; series mostly up to 57.1 µM
Cytochrome P450 2D6 (Homo sapiens), sequence (P10635 whole entry, looked up): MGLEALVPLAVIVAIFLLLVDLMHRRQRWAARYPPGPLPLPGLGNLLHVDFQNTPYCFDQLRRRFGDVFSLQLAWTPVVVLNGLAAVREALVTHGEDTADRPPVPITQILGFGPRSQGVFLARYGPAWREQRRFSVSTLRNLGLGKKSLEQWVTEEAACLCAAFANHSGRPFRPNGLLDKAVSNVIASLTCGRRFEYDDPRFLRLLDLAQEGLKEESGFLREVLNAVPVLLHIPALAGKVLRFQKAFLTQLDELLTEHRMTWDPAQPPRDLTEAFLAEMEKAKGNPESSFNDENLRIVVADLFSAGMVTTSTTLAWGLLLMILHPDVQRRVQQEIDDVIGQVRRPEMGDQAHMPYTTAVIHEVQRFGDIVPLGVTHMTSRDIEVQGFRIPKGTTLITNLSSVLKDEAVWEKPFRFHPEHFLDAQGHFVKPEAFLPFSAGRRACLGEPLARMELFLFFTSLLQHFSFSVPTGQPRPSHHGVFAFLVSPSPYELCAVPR
How it was run: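 Luminescent read-out of luciferin formed by 5 nM human CYP2D6 demethylating 30 uM Luciferin-ME EGE (Km level) over 60 min at room temperature after NADPH regeneration addition. Data normalized to full inhibition by 1.43 uM quinidine.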

[14] = biological target: Cytochrome P450 3A4 (Homo sapiens) (UniProt P08684); assay: qHTS Assay for Activators of Cytochrome P450 3A4 (AID 885; active = well fitted curve in the direction sought with a large enough effect; an effect the other way counts as inactive or inconclusive; note: nearly all actives have a fitted effect of over 65% in size); details: recombinant CYP3A4, Luciferin-PPXE luminescence, 60 min; series mostly up to 57.1 µM
Cytochrome P450 3A4 (Homo sapiens), sequence (P08684 whole entry, looked up): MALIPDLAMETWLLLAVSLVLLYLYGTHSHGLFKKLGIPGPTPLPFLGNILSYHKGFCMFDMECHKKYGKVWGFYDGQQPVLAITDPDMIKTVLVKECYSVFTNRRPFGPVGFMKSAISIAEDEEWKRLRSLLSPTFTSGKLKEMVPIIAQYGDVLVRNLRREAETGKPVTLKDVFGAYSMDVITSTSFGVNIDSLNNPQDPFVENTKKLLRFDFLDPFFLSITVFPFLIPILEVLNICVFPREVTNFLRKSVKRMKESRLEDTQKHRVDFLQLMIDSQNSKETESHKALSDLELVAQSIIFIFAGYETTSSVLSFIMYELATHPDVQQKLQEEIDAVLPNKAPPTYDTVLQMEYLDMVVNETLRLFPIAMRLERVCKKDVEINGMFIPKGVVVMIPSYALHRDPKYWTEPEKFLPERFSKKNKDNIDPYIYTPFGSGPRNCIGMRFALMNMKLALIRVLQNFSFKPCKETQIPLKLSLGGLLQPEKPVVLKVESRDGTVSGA
How it was run: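 Activators are scored by enhanced luminescence from CYP3A4 conversion of luciferin-PPXE (25uM, equal to KM) to luciferin, after 60 min at RT with an NADPH-regenerating system.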

[15] = biological target: Cytochrome P450 2C19 (Homo sapiens) (UniProt P33261); assay: qHTS Assay for Inhibitors and Substrates of Cytochrome P450 2C19 (AID 899; active = well fitted curve in the direction sought with a large enough effect; an effect the other way counts as inactive or inconclusive; note: potency is the fitted concentration of half-maximal effect; nearly all actives have a fitted effect of over 60% in size); details: recombinant CYP2C19, luciferin-H EGE luminescence; series mostly up to 57.1 µM
Cytochrome P450 2C19 (Homo sapiens), sequence (P33261 whole entry, looked up): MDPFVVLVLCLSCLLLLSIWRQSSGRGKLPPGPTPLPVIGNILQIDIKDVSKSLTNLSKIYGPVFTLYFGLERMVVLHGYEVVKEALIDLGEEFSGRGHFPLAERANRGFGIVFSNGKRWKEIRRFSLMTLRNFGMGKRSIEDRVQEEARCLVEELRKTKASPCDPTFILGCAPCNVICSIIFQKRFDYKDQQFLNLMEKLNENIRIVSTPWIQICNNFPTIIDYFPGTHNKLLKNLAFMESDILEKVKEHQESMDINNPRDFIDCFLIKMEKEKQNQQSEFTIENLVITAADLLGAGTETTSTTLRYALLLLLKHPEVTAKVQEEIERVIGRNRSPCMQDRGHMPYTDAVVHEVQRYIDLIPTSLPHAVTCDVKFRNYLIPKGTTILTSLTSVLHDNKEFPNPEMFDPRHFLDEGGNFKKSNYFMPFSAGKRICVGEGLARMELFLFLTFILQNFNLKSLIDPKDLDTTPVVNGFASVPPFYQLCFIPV
How it was run: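 Luminescence readout of luciferin formed from 10uM Luciferin-H EGE (KM level) by 5 nM CYP2C19 in 50mM KPO4. 60 min NADPH-driven reaction at 37C after 10 min compound preincubation; data scaled to 57uM ketoconazole inhibition.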

[16] = measured here: cell count channel max response
[17] = measured here: lipid channel max response

SMILES | Potency [1] | activity change, negative = inhibition [2] | Potency [3] | activity change, negative = inhibition [4] | activity, negative = inhibition [5] | Potency [6] | Potency [7] | Potency [8] | activity change, negative = inhibition [9] | max response [9, 16] [%] | max response [9, 17] [%] | Potency [10] | outcome [11] | activation [12] | Potency [13] | Potency [14] | Potency [15]
CS(=O)(=O)N1CCC2(CC1)CN(c1cccc(-c3ccccc3)c1)C2 | > 11.4 µM (inactive) | 6.38% (inactive) | 5.01 µM (active) | 9.12% (inactive) | -14.9% (inactive) | > 46 µM (inactive) | inactive | inactive | -16.1% (inactive) | -11.7 | -21 | inactive | – | – | – | – | –
Cc1cccc(CNc2ncnc3ccc(-c4cccc(C#N)c4)cc23)c1 | > 11.4 µM (inactive) | -19.4% (inactive) | 0.631 µM (active) | -25.8% (inactive) | -6.66% (inactive) | > 46 µM (inactive) | – | – | 0.488% (inactive) | -20.2 | -19.2 | inactive | inactive | – | – | – | –
O=C(c1csnn1)N1CCC2(CC1)CCN(c1ccccc1)CC2 | > 11.4 µM (inactive) | -9.9% (inactive) | 15.8 µM (active) | 25.1% (inactive) | 1.19% (inactive) | > 46 µM (inactive) | inactive | – | 4.25% (inactive) | 1.9 | 6.57 | inactive | inactive | -15.4% (inactive) | – | – | –
CC(=O)N1CCC2(CC1)CCN(C(=O)Nc1cccc(F)c1)CC2 | > 11.4 µM (inactive) | -10.4% (inactive) | inactive | 8.58% (inactive) | -7.06% (inactive) | > 46 µM (inactive) | inactive | – | 3% (inactive) | 11 | 16.9 | inactive | inactive | – | 3.16 µM (active) | – | –
O=C(c1ccco1)N1CCC2(CC1)CN(Cc1cc(C(F)(F)F)cc(C(F)(F)F)c1)C2 | > 11.4 µM (inactive) | 5.99% (inactive) | inactive | 15.6% (inactive) | 2.41% (inactive) | > 46 µM (inactive) | inactive | – | -5.85% (inactive) | 13.1 | 7.42 | inactive | inactive | – | 6.31 µM (active) | – | –
Cn1cccc1C(=O)N1CCC[C@@]2(CCN(c3ccncc3)C2)C1 | > 11.4 µM (inactive) | -2.65% (inactive) | 12.6 µM (active) | -12.6% (inactive) | 7.16% (inactive) | > 46 µM (inactive) | inactive | – | -3.31% (inactive) | -3.32 | -4.8 | inactive | inactive | – | – | inactive | 6.31 µM (active)
